Among the data in PubChem BioAssay (NCI) are growth values, retold here.

Holding throughout (test): NCI-60 one-dose screen, 48 h (100 = growth as untreated, 0 = no growth, -100 = all killed)
Details in all cases: 10 µM unless noted

In test [1] the test system is NCI-H23 lung.
The test system of test [2] is NCI-H226 lung.
Test [3] concerns NCI-H322M lung.
For test [4], the system named is HOP-62 NSCLC.
The subject of test [5] is NCI-H460 lung.
Test [6] relates to NCI-H522 lung.
For test [7], the system named is A549/ATCC NSCLC.
The test system of test [8] is 786-0 renal.
The test system of test [9] is COLO 205 colon.
The test system of test [10] is DU-145 prostate.
Test [11] has as its system K-562 leukemia.
Test [12] relates to MALME-3M melanoma.
Test [13] relates to MDA-MB-231 breast.
For test [14], the system named is RXF 393 renal.
The test system of test [15] is SF-268 CNS.
For test [16], the system named is SF-295 CNS.
Test [17] has as its system SF-539 CNS.
Test [18] has as its system UACC-257 melanoma.
The test system of test [19] is M14 melanoma.

This is part of a sample that, as a whole, favours compounds with a hit. Of some 83,000 tested, about 20% had one in any assay.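 Testing used 96-well plates and a 48-hour single-concentration exposure. Example: -40 means 40% of the starting cells died.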 A number with no mark means an inactive call. Calls of active or inactive are those of the source. How the source made its calls: active means growth percent below 10; inactive means the rest.

On to `CSc1oc(C)nc1[P+](c1ccccc1)(c1ccccc1)c1ccccc1`, for which the growth was 30% in [1]; 67.6% in test [2]; 99% in [3]; 87.6% in test [4]; 37.3% in [5]; 56.5% in test [6]. The growth in [7] is 61.8%; in [8], 89.3%; in test [9], 7.5% (active); in test [10], 57.6%; in test [11] it was 31%; in test [12], 76.1%. The growth in [13] was 65.4%; in test [14], 75.9%; in test [15], 54.8%; in [16], 78.3%; in [17], 79.6%; in test [18] it was 20.5%. Further, the growth in test [19] is 74.9%.
`O=C(O)c1cn(C2CC2)c2cc(N3CCN(C(=O)N(c4ccccc4)c4nc(-c5ccccc5)cs4)CC3)c(F)cc2c1=O`: the growth in test [1] is -3.61% (active); in test [2] it was 4.84% (active); in test [3] it was 2.44% (active); in test [4], -1.15% (active); in [5] it was 2.93% (active); in test [6], -25% (active). Further, the growth in test [7] is 9.6% (active); in test [8], 4.01% (active); in test [9], -20.6% (active); in test [10], 15.4%; in test [11], 9.77% (active); in test [12], 2.79% (active). Moreover, the growth in test [13] is -48% (active); in test [14] it was 8.65% (active); in test [15] it was 19%; in test [16], -0.773% (active); in [17], -7.39% (active); in test [18], 1.71% (active). In test [19], the growth is 17.7%.
With `N#Cc1c(-c2ccc(Cl)cc2)c(C#N)c2c(C#N)c(N)nn2c1N`, the growth in [1] is 98.1%; in test [2] it was 86.8%; in [3], 81.7%; in [4], 79.5%; in test [5], 86.9%; in test [6], 64.8%. Further, the growth is 77.4% in [7]; 86.6% in [8]; 95.2% in test [9]; 84% in test [10]; 89.3% in test [11]; 106% in [12]. Also, the growth in [13] is 71.3%; in test [14] it was 79.7%; in test [15], 83.7%; in test [16], 83.3%; in [17], 78%; in test [18], 89.2%. Also, the growth in [19] is 103%.
In the case of `N#Cc1c(-c2ccccc2)[nH]c2ncc(-c3ccccc3)n2c1=O`, the growth in test [1] is 76.9%; in test [2], 86.3%; in [3], 88.6%; in test [4], 75.6%; in [5], 91.1%; in test [6], 76.9%. The growth is 90.6% in [7]; 92.3% in test [8]; 94.7% in test [9]; 99.7% in test [10]; 98.7% in test [11]; 91.5% in test [12]. Further, the growth in test [13] was 76.3%; in [14], 102%; in test [15], 91.7%; in [16], 78.2%; in test [17], 89.9%; in test [18], 94%. The growth in test [19] was 91.3%.
With `O=C1/C=C/[C@@H](O)[C@@H]2C[C@@H](O)C[C@H]2/C=C/CCC[C@H](CCc2ccccc2)O1`, the growth in [1] was 13.3%; in [2], -28.6% (active); in test [3], 35.9%; in [4], 30.1%; in test [5], 15.5%; in test [6], 7.89% (active). For the same compound, the growth was 16.6% in [7]; -54.7% (active) in test [8]; 14.1% in test [10]; 17.7% in test [11]; -14.2% (active) in test [12]; -65.1% (active) in test [13]. The growth in [14] was -4.18% (active); in test [15], 16.6%; in test [16] it was 1.38% (active); in test [17], 26.3%; in test [18], 25.4%; in test [19], 7.17% (active).
In the case of `CC1=C2[C@@H](CC1)[C@]1(C)O[C@@](C(C)C)(C[C@H]1OC(=O)[C@H](C)O)[C@H]2OC(=O)/C=C/c1ccccc1`, the growth in [1] is 90.7%; in [2] it was 84.2%; in [3], 85.9%; in test [4] it was 80.9%; in [5] it was 88.9%; in test [6], 74%. Further, the growth was 66.9% in test [7]; 66.5% in test [8]; 98.8% in test [9]; 105% in test [10]; 68.7% in test [11]; 101% in [12]. The growth in test [13] is 83.1%; in test [14], 30.8%; in [15], 41%; in test [16], 78.7%; in test [17], 96.8%; in [18], 90.5%. For the same compound, the growth in [19] is 87.2%.
In the case of `Cc1nc2sc(C(=O)Nc3ccc(Br)cc3)c(N)c2cc1C(O)c1ccccc1` (stereo unspecified), the growth was 61.1% in test [1]; 68% in test [2]; 90.4% in test [3]; 67.5% in test [4]; 69% in test [5]; 60.5% in test [6]. Further, the growth is 64.4% in test [7]; 81% in [8]; 64.5% in test [9]; 81.7% in test [10]; 12.1% in [11]; 63.9% in test [12]. In addition, the growth in test [13] was 57.9%; in [14], 86.6%; in test [15], 75.8%; in [16], 69.5%; in [17] it was 66.7%; in test [18], 61.8%. In addition, the growth in test [19] is 38.9%.
For the compound `Oc1c(Br)cc(Br)c2ccc(Cn3cc(-c4ccc(C(F)(F)F)cc4)nn3)nc12`, the growth was 84.7% in test [1]; 85% in test [2]; 103% in test [3]; 98.9% in test [4]; 103% in test [5]; -43.5% (active) in test [6]. In addition, the growth was 103% in test [7]; 96.9% in test [8]; 59.7% in test [9]; 46.2% in [10]; 6.39% (active) in [11]; 16.7% in test [12]. The growth is 96.3% in test [13]; 1.8% (active) in test [14]; 85.7% in [15]; 105% in test [16]; 56.2% in test [17]; 54.9% in test [18]. The growth in test [19] was 48.6%.
